KB-3-1 cytotox: KB-3-1 parental cell cytotoxicity; 400,000 compounds, 1.4% hits; KB-3-1 viability, CellTiter-Glo ATP luminescence, 72 h; Potency, µM (highest dose often 46.1 µM), actives largely listed as cytotoxic; note: % is set by controls: 0 for no effect and ±100 for the full control effect; nearly all actives have a fitted effect of over 60% in size
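Viability of parental KB-3-1 cells, measured by CellTiter-Glo luminescence, followed a 72 h incubation at 37 °C with pinned compounds in phenol-red-free DMEM containing 10% FBS.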
HT1080NT lethal: kills 2HG-producing HT-1080-NT fibrosarcoma cells | Potency, µM (doses to about 46.1 µM), inactives show top-dose activity, negative = less viability, hits mostly cytotoxic | 360,000 compounds, 1.6% hits | HT-1080-NT fibrosarcoma viability, CellTiter-Glo ATP luminescence, 48 h;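 note: NT is the 2HG producing partner of a matched IDH1 knockdown line; 0% = DMSO-treated cells and -100% = media-only wells without cells; nearly all actives have a fitted effect of over 55% in size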
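Read-out is CellTiter-Glo luminescence after 10 minutes at room temperature, following 48 hours' compound treatment of HT-1080-NT cells (750 cells/well, RPMI, 5% FBS, 37 degrees C).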
MCF10A rereplic: inducers of DNA re-replication in MCF 10A breast cells; MCF 10A DNA re-replication, Hoechst nuclear intensity, 48 h; Potency, µM (doses to about 46.1 µM), inactives show at the top dose activity, positive = re-replication, actives largely listed as activators; 350,000 compounds, 2.9% hits; AID 624296; note: % of control where 0% means no effect; nearly all actives have a fitted effect of over 50% in size
SW480 rerep: inducers of DNA re-replication in SW480 colon cancer cells; SW480 DNA re-replication, Hoechst DNA content imaging, 48 h; Potency, µM (doses to about 46.1 µM), inactives show at the highest dose re-replication activation, usual class: activators; 340,000 compounds, 1.8% hits; note: % of control where 0% means no effect; nearly all actives have a fitted effect of over 55% in size
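Readout is total intensity of Hoechst-stained nuclei, excited at 405 nm and collected at 500-530 nm. Compound treatment lasted 48 hr at 37 C in 5% CO2 before staining.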
KB-V1 cytotox: KB-V1 MDR subline cytotoxicity. KB-V1 MDR cells viability, CellTiter-Glo, 72 h. Potency, µM (doses to about 46.1 µM), usual class: cytotoxic. 400,000 compounds, 3.4% hits; note: % is set by controls: 0 for no effect and ±100 for the full control effect; nearly all actives have a fitted effect of over 60% in size
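Compound-treated KB-V1 multidrug-resistant cells, 72 h, 37 degrees C; viability by CellTiter-Glo. Fitted qHTS curves give the values.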
HT1080 IDH1KD tx: toxicity to HT-1080 IDH1 knockdown cells (counter line). Potency, µM (titrated, usually from 46.1 µM), for inactives: at the top dose activity, negative = toxicity, most hits filed as cytotoxic. HT-1080 IDH1 knockdown viability, ATP luminescence, 48 h. 360,000 compounds, 2% hits;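 note: 0% = DMSO wells and -100% = cell-free medium wells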
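CellTiter-Glo luminescence after 48 h compound exposure at 37 degrees C of IDH1-knockdown HT-1080 cells in 5% FBS RPMI. %Activity scaled between DMSO wells and cell-free media wells, with curves fitted and assigned curve classes.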
The depositor's hits bear a star; i = inactive; ? = inconclusive; · = not tested or not shown; ! = a repeat was not active; [ ] = dose if it differs, or a comment. In the library only some 8% were active in any assay of this set; here they are far more common. Calls come from the whole dose curve; as a rule, active = well fitted curve in the direction sought with a large enough effect; inconclusive = small, poorly fitted or top-dose-only effect, or another doubt; inactive = no such curve, though single readings can be large; an effect the other way counts as inactive or inconclusive. Potency is the fitted concentration of half-maximal effect.

SMILES	KB-3-1 cytotox	HT1080NT lethal	MCF10A rereplic	SW480 rerep	KB-V1 cytotox	HT1080 IDH1KD tx
Cc1ccccc1NC(=S)NC(=O)CCc1ccccc1	i	10µM*	-3%	4%	?	?
NN=C1c2ccccc2C(=O)C1C(=O)C(c1ccccc1)c1ccccc1 (stereo not given)	i	-4%	12µM*	4%	i	-1%
Cc1cc(C)c2cc3c(N)c(C(=O)N4CCc5ccccc5C4)sc3nc2c1	i	22%	-6%	3%	i	5%
CCCNC(=O)C1CCC(Cn2c(=O)c3sccc3n(Cc3cccc(OC)c3)c2=O)CC1 (stereo not given)	i	·	·	·	i	·
O=C(c1ccc2c(c1)[nH]c(=S)n1c3ccccc3nc21)N1CCN(c2ncccn2)CC1	i	-13%	9.2µM*	-11%	i	-2%
Cc1ccc(-c2nn3c(=O)cc(CN4CCN(C(=O)/C=C/c5ccccc5)CC4)nc3s2)cc1	i	·	·	·	i	·
COc1ccc(/C=C(\NC(=O)c2ccccc2)C(=O)NC2CCS(=O)(=O)C2)cc1 (stereo not given)	i	1%	0%	2%	i	-1%
CCCCN(CCCC)S(=O)(=O)c1ccc2oc(C(=O)N3CCOCC3)c(C)c2c1	i	2%	2%	10%	4.6µM*	-24%
Cc1ccc(C)c(N2CCN(C(=O)c3ccc(CS(=O)Cc4ccc(Cl)cc4)o3)CC2)c1 (stereo not given)	i	-24%	?	16µM*	?	-14%
CCCCC(=O)/C=C/n1c(=S)oc2ccccc21	?	10µM*	2.9µM*	6.5µM*	?	3.7µM*
O=C(O)CSc1cccc[n+]1[O-]	i	8%	-1%	-5%	i	1%
COc1ccc(C(O)c2nc(-c3ccc4ccccc4c3)cs2)cc1 (stereo not given)	i	-28%	·	·	i	-14%
CC1CCc2nc(-c3cc4c(ccc5ccccc54)oc3=O)sc2C1 (stereo not given)	i	·	·	·	i	·
O=C(N/N=C/c1cc(O)ccc1Br)c1cccnc1	21µM*	?	5%	12%	i	?
O=c1c2ccccc2nc(/C=C/c2cccc([N+](=O)[O-])c2)n1CCCO	i	-22%	23%	12%[9.22 µM]	i	?
COc1cc(/C=C/c2nnc3c4ccccc4ncn23)cc(OC)c1OC	i	?	?	-10%	i	?
CCOC(=O)c1c(C)[nH]c(C)c1S(=O)(=O)N(C)CC(=O)Nc1ccc(CC)cc1	i	·	·	·	?	·
COc1ccc(NC(=O)Cn2c(SCc3c(F)cccc3Cl)nc3ccncc32)cc1OC	i	·	·	·	i	·
Cc1cccc(N2CCN(C(=O)COc3ccc4c(c3)CCC4)CC2)c1C	?	0%	?	-72%	21µM*	-4%
COc1ccc(C)cc1-n1c(SCC(=O)Nc2cc(C)on2)nc2ccccc2c1=O	?	-27%	3%	1%	18µM*	-27%
CCOC(=O)c1cc2c(=O)n3cccc(C)c3nc2n(CCCOC)c1=NC(=O)c1cccnc1	i	9%	22%	16%	12µM*	12%
CNS(=O)(=O)c1cnccc1N1CCN(c2cccc(Cl)c2)CC1	i	-10%	-2%	-3%	i	1%
N#Cc1ccc(N2Cc3ccccc3C2=NC(=O)c2cccs2)cc1	i	4%	-2%	25%	18µM*	2%
O=C(C1CCCC1)N1CCC(CO)(Cc2ccccc2Cl)CC1	i	-21%	0%	-2%	?	-17%
CC(C)C[C@@H](CN1CCCC1CN1C(=S)NC[C@@H]1Cc1ccc(O)cc1)N1C[C@H](Cc2ccccc2)N(CC2CCCCCC2)C1=S (stereo not given in full)	i	-5%	21%	-6%	?	-13%
SMILES	KB-3-1 cytotox	HT1080NT lethal	MCF10A rereplic	SW480 rerep	KB-V1 cytotox	HT1080 IDH1KD tx
Cc1ccc(S(=O)(=O)N2CCCc3cc(NC(=O)c4c(F)cccc4F)ccc32)cc1	i	-1%	4%	-3%	i	-7%
CC(C)(C)C(=O)Nc1ccccc1N1CCN(c2ccc(F)cc2)CC1	i	-1%	21µM*	0%	?	-3%
N/C(=N\OC(=O)c1ccc(Cl)c([N+](=O)[O-])c1)c1ccccn1	i	?	21µM*	?	i	16µM*
Cc1ncc(CN2CCCC(C(=O)Nc3ccc(-c4cccc(F)c4)cc3)C2)cn1 (stereo not given)	i	-29%	10%	?	i	?
Cc1cccc(NC(=O)CN2C(=O)C3(SCC(=O)N3c3ccccc3)c3ccccc32)c1 (stereo not given)	i	·	·	·	?	·
CCCCC(=O)O[C@H]1CC[C@H]2[C@@H]3CCc4cc(O)ccc4[C@H]3CC[C@]12C	?	21µM*	24%	9%	?	?
CN(C)S(=O)(=O)c1cccc(NC(=O)COc2ccccc2C(=O)Nc2ccccc2)c1	?	-30%	·	·	16µM*	?
CCOc1ccc(-n2c(-c3ccc(OC)cc3)c[n+]3c2CCCCC3)cc1	2.1µM*	?	-4%	?	i	3.7µM*
Cc1ccc(SC[C@H](C)CN2CC[C@H](C)CCC2=O)cc1	?	-1%	?	?	18µM*!	7%
COc1ccc(CC(=O)NC2CCCc3ccccc32)cc1 (stereo not given)	i	13%	2%	2%	?	7%
COC(=O)c1cnc(Oc2c(Cl)cc(N)cc2Cl)cc1C(F)(F)F	i	?	?	?	i	16µM*
CCc1cccc(NC(=O)Cn2nc(C)c3sc4ccccc4c3c2=O)c1	i	·	·	·	i	·
Cc1cc(C)cc(SCc2noc(C(=O)NCCN(C)C)c2C(=O)NCCN(C)C)c1	?	18µM*	3%	?	i	?
O=C(/C=C/c1ccc(Cl)cc1Cl)c1ccc[nH]1	i	?	117%	?	i	-15%
CN(C)CCCN(C(=O)C1=COCCO1)c1nc2ccc(Br)cc2s1	?	21µM*	14%	23%	?	23µM*
CC(C)c1ccc(NC(=O)c2ccc(NS(C)(=O)=O)cc2)cc1	i	?	9.2µM*	5%	i	-25%
O=C(COc1ccc(C(=O)c2ccccc2)cc1)NCc1ccc(F)cc1	?	2.1µM*	4.1µM*	7.3µM*	?	2.3µM*
Cc1ccc(NC(=O)c2oc3ccc(S(=O)(=O)N4CCCCCC4)cc3c2C)cc1Cl	i	·	·	·	i	·
CCCCC1C(=O)NN(c2ccccc2)C1=O (stereo not given)	?	1.8µM*	4%	0%	i	4.6µM*
COc1cc(OC)cc(C(=O)N2CCN(Cc3ccccc3C(F)(F)F)CC2)c1	i	-8%	15%	7%	15µM*	-29%
COc1ccc(S(=O)(=O)N(C)CC(=O)Nc2ccc3c(c2)OCO3)cc1	i	-5%	-2%	9%	i	-1%
